The target of test [1] is Insulin receptor (Homo sapiens) (UniProt P06213). The conditions noted are these: at 10 µM.
For test [2] the target is unchanged. The conditions noted are these: at 1 µM.
The target is the same in test [3]. The note with it: at 10 µM. This is another data set of the same source.
The target in test [4] is Interleukin-1 receptor-associated kinase 1 (Homo sapiens) (UniProt P51617). The conditions noted are these: at 1 µM.
For test [5] the target is unchanged. The note with it: at 10 µM.
The target of test [6] is T1, Interleukin-1 receptor-associated kinase 4 (Homo sapiens) (UniProt Q9NWZ3).
T1 sequence (whole entry): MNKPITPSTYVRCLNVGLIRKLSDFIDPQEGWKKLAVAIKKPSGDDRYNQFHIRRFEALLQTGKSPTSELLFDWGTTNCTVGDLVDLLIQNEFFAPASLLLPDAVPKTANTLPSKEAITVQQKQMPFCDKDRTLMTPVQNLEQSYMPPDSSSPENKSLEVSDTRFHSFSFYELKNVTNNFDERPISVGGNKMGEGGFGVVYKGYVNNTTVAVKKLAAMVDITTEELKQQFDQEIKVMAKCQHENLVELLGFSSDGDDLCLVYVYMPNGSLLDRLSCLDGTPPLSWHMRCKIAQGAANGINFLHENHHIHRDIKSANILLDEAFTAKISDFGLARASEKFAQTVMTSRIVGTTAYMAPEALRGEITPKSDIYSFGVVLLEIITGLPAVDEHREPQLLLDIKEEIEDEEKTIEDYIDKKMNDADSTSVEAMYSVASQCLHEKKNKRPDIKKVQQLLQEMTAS
The note with it: at 1 µM.

For test [7], the target named is T1, Interleukin-1 receptor-associated kinase 4 (Homo sapiens). The conditions noted are these: at 10 µM.
Test [8] concerns the target Insulin receptor-related protein (Homo sapiens) (UniProt P14616). The conditions noted are these: at 1 µM.
For test [9] the target is unchanged. The note with it: at 10 µM.
In test [10] the target is Tyrosine-protein kinase JAK2 (Homo sapiens) (UniProt O60674). The note with it: at 1 µM.
Tyrosine-protein kinase JAK2 (Homo sapiens), sequence (O60674 whole entry): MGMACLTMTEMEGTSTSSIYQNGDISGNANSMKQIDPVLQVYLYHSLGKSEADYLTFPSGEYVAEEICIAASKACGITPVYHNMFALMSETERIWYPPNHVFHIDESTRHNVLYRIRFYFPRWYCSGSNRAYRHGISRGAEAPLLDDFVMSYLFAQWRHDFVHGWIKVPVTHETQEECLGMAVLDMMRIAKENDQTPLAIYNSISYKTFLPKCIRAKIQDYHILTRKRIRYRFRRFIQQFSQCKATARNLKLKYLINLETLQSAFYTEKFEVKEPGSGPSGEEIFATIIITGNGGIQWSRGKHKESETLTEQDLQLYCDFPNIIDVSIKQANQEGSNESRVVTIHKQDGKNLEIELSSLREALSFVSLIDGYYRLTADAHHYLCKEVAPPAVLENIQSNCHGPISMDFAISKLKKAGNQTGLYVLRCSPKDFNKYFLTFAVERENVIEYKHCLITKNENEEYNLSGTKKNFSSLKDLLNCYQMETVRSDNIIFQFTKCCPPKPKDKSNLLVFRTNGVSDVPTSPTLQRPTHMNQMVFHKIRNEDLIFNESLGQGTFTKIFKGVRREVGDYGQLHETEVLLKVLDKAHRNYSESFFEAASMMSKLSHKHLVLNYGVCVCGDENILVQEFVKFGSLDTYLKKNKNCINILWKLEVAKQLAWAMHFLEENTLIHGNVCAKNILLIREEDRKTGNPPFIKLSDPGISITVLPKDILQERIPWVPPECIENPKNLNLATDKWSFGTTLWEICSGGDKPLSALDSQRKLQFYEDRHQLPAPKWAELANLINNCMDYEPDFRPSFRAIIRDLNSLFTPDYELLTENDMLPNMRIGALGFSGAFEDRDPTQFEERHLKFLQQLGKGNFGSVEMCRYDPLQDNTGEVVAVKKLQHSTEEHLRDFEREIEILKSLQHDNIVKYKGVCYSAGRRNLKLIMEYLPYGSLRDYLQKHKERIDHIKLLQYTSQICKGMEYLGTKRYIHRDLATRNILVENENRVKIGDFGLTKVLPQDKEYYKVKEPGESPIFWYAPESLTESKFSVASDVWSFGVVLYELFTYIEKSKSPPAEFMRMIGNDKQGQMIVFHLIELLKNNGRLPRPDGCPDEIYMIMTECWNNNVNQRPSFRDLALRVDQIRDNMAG
For test [11] the target is unchanged. The note with it: at 10 µM.
For test [12], the target named is Mitogen-activated protein kinase 8 (Homo sapiens) (UniProt P45983). The note with it: at 1 µM.
Mitogen-activated protein kinase 8 (Homo sapiens), sequence (P45983 whole entry): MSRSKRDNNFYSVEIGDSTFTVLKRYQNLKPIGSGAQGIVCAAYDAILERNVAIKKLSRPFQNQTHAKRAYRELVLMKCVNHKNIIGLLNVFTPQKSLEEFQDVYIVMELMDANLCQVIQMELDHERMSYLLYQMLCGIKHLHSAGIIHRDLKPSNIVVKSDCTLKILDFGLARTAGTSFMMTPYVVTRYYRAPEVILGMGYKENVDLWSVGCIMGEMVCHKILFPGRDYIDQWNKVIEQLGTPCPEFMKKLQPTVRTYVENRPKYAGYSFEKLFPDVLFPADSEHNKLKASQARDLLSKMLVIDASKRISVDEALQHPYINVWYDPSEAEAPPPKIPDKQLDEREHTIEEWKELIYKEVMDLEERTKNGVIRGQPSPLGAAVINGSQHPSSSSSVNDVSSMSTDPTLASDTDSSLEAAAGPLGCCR
Test [13] concerns the target Mitogen-activated protein kinase 10 (Homo sapiens) (UniProt P53779). The note with it: at 1 µM.
Test [14] addresses T2, Tyrosine-protein kinase JAK3 (Homo sapiens) (UniProt P52333).
T2 sequence (whole entry): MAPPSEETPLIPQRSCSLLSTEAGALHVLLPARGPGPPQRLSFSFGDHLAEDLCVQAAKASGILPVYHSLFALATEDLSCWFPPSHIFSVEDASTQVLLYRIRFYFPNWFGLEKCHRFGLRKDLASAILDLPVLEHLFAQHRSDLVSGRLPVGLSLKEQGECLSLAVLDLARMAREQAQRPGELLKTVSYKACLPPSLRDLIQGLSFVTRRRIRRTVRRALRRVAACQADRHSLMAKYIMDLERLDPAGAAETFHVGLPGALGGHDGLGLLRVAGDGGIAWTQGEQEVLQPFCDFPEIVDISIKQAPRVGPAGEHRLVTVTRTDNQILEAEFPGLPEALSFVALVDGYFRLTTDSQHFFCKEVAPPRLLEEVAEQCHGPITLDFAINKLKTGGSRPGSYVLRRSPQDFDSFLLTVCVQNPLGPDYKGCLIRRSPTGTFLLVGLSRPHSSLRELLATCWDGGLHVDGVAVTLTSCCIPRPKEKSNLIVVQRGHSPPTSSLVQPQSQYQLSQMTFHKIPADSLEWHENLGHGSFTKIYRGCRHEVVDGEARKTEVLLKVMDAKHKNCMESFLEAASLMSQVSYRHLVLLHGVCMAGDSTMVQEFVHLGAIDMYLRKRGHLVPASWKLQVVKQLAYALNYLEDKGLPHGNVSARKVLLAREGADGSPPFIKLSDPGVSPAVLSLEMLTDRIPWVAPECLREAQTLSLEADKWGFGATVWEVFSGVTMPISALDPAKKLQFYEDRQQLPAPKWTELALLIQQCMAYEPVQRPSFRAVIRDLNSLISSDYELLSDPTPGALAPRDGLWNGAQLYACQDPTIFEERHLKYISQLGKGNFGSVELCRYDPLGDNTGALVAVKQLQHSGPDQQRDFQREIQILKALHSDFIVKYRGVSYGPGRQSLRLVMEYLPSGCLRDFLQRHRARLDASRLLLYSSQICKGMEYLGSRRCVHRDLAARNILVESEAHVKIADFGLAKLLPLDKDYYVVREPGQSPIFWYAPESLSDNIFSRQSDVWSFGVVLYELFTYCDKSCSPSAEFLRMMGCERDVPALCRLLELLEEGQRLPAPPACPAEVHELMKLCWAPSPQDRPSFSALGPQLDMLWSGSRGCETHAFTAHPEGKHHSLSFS
The conditions noted are these: at 1 µM.

The target of test [15] is Mitogen-activated protein kinase 8 (Homo sapiens) (UniProt P45983). The conditions noted are these: at 10 µM.
In test [16] the target is Mitogen-activated protein kinase 9 (Homo sapiens) (UniProt P45984). The conditions noted are these: at 10 µM.
Mitogen-activated protein kinase 9 (Homo sapiens), sequence (P45984 whole entry, looked up): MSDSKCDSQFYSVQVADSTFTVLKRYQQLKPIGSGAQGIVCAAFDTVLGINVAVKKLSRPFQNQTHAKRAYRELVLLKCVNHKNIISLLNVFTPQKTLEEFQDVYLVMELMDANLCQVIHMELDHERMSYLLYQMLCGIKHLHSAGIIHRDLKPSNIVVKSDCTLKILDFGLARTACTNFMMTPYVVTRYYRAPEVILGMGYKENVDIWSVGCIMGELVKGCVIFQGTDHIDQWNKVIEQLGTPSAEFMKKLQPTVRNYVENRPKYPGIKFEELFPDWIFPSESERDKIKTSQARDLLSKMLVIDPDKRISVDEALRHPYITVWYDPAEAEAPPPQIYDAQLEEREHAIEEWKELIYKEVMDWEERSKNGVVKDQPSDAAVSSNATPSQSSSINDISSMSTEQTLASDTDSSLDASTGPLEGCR
In test [17] the target is T3, Tyrosine-protein kinase ITK/TSK (Homo sapiens) (UniProt Q08881).
T3 sequence (whole entry): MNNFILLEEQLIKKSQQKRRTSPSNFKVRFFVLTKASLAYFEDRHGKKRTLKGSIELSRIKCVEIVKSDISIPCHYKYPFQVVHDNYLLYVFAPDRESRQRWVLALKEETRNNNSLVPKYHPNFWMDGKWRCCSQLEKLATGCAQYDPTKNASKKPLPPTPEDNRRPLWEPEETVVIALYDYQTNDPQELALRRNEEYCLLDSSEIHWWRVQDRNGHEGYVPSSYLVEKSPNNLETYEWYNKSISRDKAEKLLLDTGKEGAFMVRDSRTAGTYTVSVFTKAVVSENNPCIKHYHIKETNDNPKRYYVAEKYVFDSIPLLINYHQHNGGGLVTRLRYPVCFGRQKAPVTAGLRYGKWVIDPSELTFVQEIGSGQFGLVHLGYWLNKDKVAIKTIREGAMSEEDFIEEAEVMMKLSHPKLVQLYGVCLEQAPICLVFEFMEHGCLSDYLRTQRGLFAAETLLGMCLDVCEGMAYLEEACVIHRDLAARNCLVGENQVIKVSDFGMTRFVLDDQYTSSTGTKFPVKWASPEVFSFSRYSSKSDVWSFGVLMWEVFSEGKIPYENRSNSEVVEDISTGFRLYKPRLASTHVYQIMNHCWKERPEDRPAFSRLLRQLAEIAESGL
The conditions noted are these: at 1 µM.

Test [18] addresses T3, Tyrosine-protein kinase ITK/TSK (Homo sapiens). The conditions noted are these: at 10 µM.
The target of test [19] is T2, Tyrosine-protein kinase JAK3 (Homo sapiens). The conditions noted are these: at 10 µM.
Test [20] addresses Mitogen-activated protein kinase 9 (Homo sapiens) (UniProt P45984). The note with it: at 1 µM.

Insulin receptor (Homo sapiens), sequence (P06213 28-758 limits assumed): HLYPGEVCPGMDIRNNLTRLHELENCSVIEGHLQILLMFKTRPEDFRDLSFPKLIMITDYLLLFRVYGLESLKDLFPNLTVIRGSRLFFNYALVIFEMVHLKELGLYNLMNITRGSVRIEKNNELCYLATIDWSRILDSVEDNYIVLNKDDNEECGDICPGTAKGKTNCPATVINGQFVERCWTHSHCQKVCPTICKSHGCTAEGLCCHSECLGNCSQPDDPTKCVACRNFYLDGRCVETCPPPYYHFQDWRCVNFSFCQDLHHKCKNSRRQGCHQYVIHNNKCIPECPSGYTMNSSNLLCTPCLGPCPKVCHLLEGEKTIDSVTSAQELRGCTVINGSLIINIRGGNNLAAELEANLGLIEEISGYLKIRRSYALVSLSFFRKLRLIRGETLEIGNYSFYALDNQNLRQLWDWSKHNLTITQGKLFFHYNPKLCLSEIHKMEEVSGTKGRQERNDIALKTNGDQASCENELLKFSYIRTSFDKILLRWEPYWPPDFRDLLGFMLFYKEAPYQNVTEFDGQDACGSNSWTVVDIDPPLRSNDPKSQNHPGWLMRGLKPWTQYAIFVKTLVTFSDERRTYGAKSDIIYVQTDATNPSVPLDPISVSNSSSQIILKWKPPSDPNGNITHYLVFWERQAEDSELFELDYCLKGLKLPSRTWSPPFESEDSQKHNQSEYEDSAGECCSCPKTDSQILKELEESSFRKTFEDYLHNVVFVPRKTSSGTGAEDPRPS
Insulin receptor (Homo sapiens), sequence (P06213 763-1382 limits assumed): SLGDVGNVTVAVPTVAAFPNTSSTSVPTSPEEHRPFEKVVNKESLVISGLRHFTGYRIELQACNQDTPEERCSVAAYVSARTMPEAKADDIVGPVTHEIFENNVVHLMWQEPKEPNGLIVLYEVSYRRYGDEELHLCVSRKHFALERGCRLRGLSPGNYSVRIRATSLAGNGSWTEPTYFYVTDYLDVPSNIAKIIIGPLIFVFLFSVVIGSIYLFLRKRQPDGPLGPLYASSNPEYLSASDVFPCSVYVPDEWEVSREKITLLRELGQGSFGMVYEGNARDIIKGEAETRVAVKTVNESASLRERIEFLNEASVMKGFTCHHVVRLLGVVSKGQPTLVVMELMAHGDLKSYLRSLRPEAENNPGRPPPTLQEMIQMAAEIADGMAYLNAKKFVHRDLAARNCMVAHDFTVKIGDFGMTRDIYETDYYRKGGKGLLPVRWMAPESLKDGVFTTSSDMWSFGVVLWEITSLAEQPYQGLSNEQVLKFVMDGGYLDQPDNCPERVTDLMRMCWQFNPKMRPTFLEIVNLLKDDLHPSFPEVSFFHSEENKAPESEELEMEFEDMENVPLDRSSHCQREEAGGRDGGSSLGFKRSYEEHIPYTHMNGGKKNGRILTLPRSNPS
Insulin receptor-related protein (Homo sapiens), sequence (P14616 27-742 limits assumed): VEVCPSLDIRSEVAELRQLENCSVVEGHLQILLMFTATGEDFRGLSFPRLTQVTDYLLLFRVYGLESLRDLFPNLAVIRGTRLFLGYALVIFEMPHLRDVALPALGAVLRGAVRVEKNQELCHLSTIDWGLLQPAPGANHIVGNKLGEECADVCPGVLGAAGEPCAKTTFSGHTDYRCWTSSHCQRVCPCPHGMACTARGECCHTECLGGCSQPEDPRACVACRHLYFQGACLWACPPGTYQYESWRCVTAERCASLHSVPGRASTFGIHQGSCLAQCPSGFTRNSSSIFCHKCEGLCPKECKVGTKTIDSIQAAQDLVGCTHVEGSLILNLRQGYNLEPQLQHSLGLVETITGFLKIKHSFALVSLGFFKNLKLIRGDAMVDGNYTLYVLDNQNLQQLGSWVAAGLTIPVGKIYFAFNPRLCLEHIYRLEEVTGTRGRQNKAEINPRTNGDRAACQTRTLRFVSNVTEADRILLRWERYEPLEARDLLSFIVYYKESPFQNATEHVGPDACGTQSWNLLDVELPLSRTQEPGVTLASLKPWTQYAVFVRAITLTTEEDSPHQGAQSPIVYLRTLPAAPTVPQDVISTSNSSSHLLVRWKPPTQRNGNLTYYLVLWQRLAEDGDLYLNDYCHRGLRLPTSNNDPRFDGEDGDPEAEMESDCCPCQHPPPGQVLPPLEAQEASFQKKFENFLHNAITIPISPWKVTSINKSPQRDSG
Insulin receptor-related protein (Homo sapiens), sequence (P14616 747-1297 limits assumed): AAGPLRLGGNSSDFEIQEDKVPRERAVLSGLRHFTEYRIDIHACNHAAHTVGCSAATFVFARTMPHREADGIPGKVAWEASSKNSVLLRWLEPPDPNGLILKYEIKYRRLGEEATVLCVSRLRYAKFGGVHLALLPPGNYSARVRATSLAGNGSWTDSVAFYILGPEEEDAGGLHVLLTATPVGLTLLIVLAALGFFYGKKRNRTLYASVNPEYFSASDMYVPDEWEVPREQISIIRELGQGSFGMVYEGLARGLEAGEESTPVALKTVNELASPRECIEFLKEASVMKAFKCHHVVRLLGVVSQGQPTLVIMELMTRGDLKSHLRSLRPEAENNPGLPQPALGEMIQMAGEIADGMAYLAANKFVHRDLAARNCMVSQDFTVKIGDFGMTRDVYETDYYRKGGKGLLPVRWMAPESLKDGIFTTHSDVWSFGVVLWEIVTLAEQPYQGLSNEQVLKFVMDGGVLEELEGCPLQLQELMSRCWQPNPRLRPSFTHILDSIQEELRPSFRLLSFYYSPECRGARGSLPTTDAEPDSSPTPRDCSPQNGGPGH

`CN(C)CCCn1cc(C2=C(c3c[nH]c4ccccc34)C(=O)NC2=O)c2ccccc21`: the residual activity in [1] turned out to be 100%; in [2], 100%; in test [3], 72%; in test [4] it was 111%; in test [5] it was 89%; in test [6], 121%. In addition, the residual activity was 53% in [7]; 137% in [8]; 75% in [9]; 121% in [10]; 90% in test [11]; 111% in [12]. Also, the residual activity in test [13] came out at 117%.

Regarding `Cc1cncc2cccc(S(=O)(=O)N3CCCN(C(=O)CN)C[C@H]3C)c12`, the residual activity in [1] turned out to be 70%; in test [2], 97%; in [3], 76%; in test [4] it was 82%; in test [5], 67%; in test [14], 92%. For the same molecule, the residual activity in test [12] stood at 95%; in test [15] it was 82%; in test [16] it was 79%; in test [13], 72%.

For the molecule `c1ccc(-c2n[nH]c3c2oc2ccccc23)cc1`, the residual activity amounted to 96% in test [4]; 98% in test [5]; 91% in [6]; 68% in test [7]; 141% in test [8]; 73% in test [9]. Moreover, the residual activity worked out at 98% in test [17]; 66% in test [18]; 92% in test [14]; 70% in test [19]; 59% in test [13].

In the case of `N#CCCc1ccc2c(c1)-c1[nH]c3ccc([N+](=O)[O-])cc3c1CC(=O)N2`, the residual activity in test [3] worked out at 76%; in test [4], 45%; in [5] it was 20%; in test [6], 62%; in test [7], 28%; in test [8], 100%. The residual activity is 81% in test [9]; 81% in [17]; 52% in test [18]; 66% in [19]; 67% in test [13].

On to `CO[C@H]1[C@@H](OC)C[C@H](C)[C@@H](OC)C2=CC(=O)C=C(NC(=O)/C(C)=C/C=C/[C@H](OC)[C@@H](OC(N)=O)/C(C)=C/[C@@H]1C)C2=O`, for which the residual activity in test [1] was determined as 117%; in [2], 100%; in test [3] it was 112%; in test [4], 106%; in test [5], 94%; in test [6], 107%. Also, the residual activity in [7] was determined as 99%; in test [8], 133%; in [9] it was 79%; in test [17], 106%; in test [18] it was 107%; in test [10], 114%. Besides, the residual activity in [11] turned out to be 97%; in [14], 94%; in [19], 63%; in test [12], 120%; in test [15], 89%; in [20], 114%. For the same molecule, the figures for the residual activity in test [16] and in test [13] were 100% and 113%, respectively.

Regarding `Oc1ccc(-c2nc(-c3ccc(F)cc3)c(-c3ccncc3)[nH]2)cc1`, the residual activity in test [1] was 126%; in test [2], 97%; in test [3] it was 90%; in test [4], 104%; in test [5] it was 79%; in test [7], 88%. Besides, the residual activity in test [9] worked out at 98%; in test [17], 108%; in [18] it was 98%; in [10], 101%; in test [11], 112%; in test [14], 108%. Besides, the residual activity in test [19] worked out at 93%; in [12], 99%; in test [15], 79%; in test [20], 69%; in test [16], 12%; in test [13], 10%.
